According to PubChem BioAssay (EPA / NIEHS):
“And” between values parts separate entries of the source, which are not always exact repeats. Equal entries are not always repeated. The source made the active and inactive calls. How the source made its calls: active means hit-call score of the fitted dose curve at least 0.9, where 1 is the maximum; inactive means score below 0.9.

test: BSK_hDFCGF_Proliferation: Cell Proliferation Assessment in the BioMAP Diversity Plus: hDFCGF Assay (AID 2283059); details: primary human foreskin fibroblasts;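 further: curves fitted for both rise and fall of signal versus DMSO baseline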
Experimental: BSK_hDFCGF is a cell-based, multiplexed-readout assay that uses foreskin fibroblast, a human skin primary cell, with measurements taken at 24 hours after chemical dosing in a 96-well plate.BSK_hDFCGF_Proliferation is an assay component measured in the BSK_hDFCGF assay. It measures […] related to cell proliferation using Sulforhodamine staining technology.Data from the assay component BSK_hDFCGF_Proliferation was analyzed into 1 assay endpoint. This assay endpoint, BSK_hDFCGF_Proliferation, was analyzed with bidirectional fitting relative to DMSO as the negative control and baseline of activity. Using a type of viability reporter, measures of total protein for gain or loss-of-signal activity can be used to understand the viability at the cellular-level. Furthermore, this assay endpoint can be referred to as a secondary readout, because this assay has produced multiple assay endpoints where this one serves a viability function. To generalize the intended target to other relatable targets, this assay endpoint is annotated to the cell cycle intended target family, where the subfamily is proliferation.
The levels of cell surface (or secreted, indicated by the prefix "s") biomarker endpoints were measured by ELISA. Overt cytotoxicity to cells in confluent adherent cultures (all systems other than the BT system) was assessed by measuring total protein levels using sulforhodamine B (SRB) staining in parallel cultures at the time of biomarker measurements, indicated as SRB endpoints. For proliferation assays for adherent cell types, individual cell types are cultured at sub-confluence and relative cell numbers quantified by SRB staining at time points optimized for each system (48 h: 3C and CASM3C systems; 72 h: BT and HDF3CGF systems; 96 h: SAg system). SRB was performed by staining cells with 0.1% SRB after fixation with 10% TCA and reading wells at 560 nm.Viability and proliferation of PBMC (T cells) was quantified by Alamar Blue reduction for the SAg and BT systems. For PBMC viability (referred to as PBMC Cytotoxicity within the assay endpoint names), cells were plated (75,000/well in a 96-well plate) and then chemical samples added for 1 h before addition of activators, SEB and TSST-1 (20 ng/mL final concentration each). Cells were incubated for 90 h. Then, Alamar Blue (20 uL/well) (Invitrogen, Cat DAL1100) was added for 6 h, and the plates were read with a fluorescence microplate reader at 546/580 nm (excitation/emission). For PBMC proliferation, cells were plated and activated as above but incubated for only 16 h prior to addition of Alamar Blue. Plates were read after 6 h.

SMILES | AC50 | outcome
c1ccc(Nc2cccc3ccccc23)cc1 | 9.99 µM (active) and 12.2 µM (active) | 
CC=C(C)C=CC=C(C)C | 15.7 µM (active) | 
CCC1(C)C(=O)N(Cl)C(=O)N1Cl (stereo not given) |  | inactive
CCCCCC1=CCCC1=O |  | inactive
CC1(C)CC(O)CC(C)(C)N1[O] |  | inactive
CC(C)CCCCCOC(=O)CS |  | inactive
CC=C(C)C(C)=O | 20 µM (active) | 
C=CCCCCCCCCC=O |  | inactive
C1CNCCN1 |  | inactive
Nc1ccc(C(=O)O)cc1 |  | inactive
c1ccc2sc(SSN3CCOCC3)nc2c1 | 1.41 µM (active) | 
CCCCCCCCCCCC(=O)N(C)CC(=O)O |  | inactive
Cc1ccc([N+](=O)[O-])cc1N |  | inactive
O=C1CCCCCCCCCCC1 |  | inactive
C[N+](C)(C)CCCNS(=O)(=O)C(F)(F)C(F)(F)C(F)(F)C(F)(F)C(F)(F)C(F)(F)C(F)(F)C(F)(F)F | 1.44 µM (active) and 220 nM (active) | 
O=C(O)C(F)(F)C(F)(F)C(F)(F)C(F)(F)C(=O)O |  | inactive
CC(c1cc(C(C)(C)C)cc(C(C)(C)C)c1O)c1cc(C(C)(C)C)cc(C(C)(C)C)c1O |  | inactive
COC(OC)(C(=O)c1ccccc1)c1ccccc1 |  | inactive
CCOC(=O)C1=NOC(c2ccccc2)(c2ccccc2)C1 |  | inactive
C=C(C)C(=O)OCCCCCCCCCCCC | 11.7 µM (active) | 

SMILES | AC50 | outcome
CC(Cl)COP(=O)(OCC(C)Cl)OCC(C)Cl (stereo not given) |  | inactive
CCc1cccc(C)c1N(C(=O)CS(=O)(=O)O)C(C)COC (stereo not given) |  | inactive
CCOC(=O)C1=NN(c2ccc(Cl)cc2Cl)C(C)(C(=O)OCC)C1 (stereo not given) |  | inactive
CCOC(=O)/C=C\C(=O)OCC |  | inactive
Fc1ccc(Br)cc1 |  | inactive
Oc1ccc(/C=C/c2cc(O)cc(O)c2)cc1 | 17.5 µM (active) | 
COc1ccc(C(=O)c2ccccc2)c(O)c1 |  | inactive
CC(C)c1cccc(C(C)C)c1N |  | inactive
CCCCC1C(=O)N(c2ccccc2)N(c2ccccc2)C1=O |  | inactive
Oc1ccccc1Cc1ccccc1O | 28.1 µM (active) and 27 µM (active) | 
CCCCCCCO |  | inactive
C=CC(=O)OCCCCCCOC(=O)C=C | 1.72 µM (active) | 
CC(CCC(=O)O)(c1ccc(O)cc1)c1ccc(O)cc1 |  | inactive
C=CC(=O)OCC(C)OCC(C)OCC(C)OC(=O)C=C (stereo not given) | 6.25 µM (active) | 
CCNc1nc(NC(C)(C)C)nc(OC)n1 |  | inactive
Clc1cc(Cl)c(Cl)c(Cl)c1Cl |  | inactive
C=CC(=O)NCOCCCC |  | inactive
C=CC(=O)OCCCCCCCC(C)C | 9.62 µM (active) | 
CC1=CC=C(C(C)C)CC1 |  | inactive
CC/C=C\CCOC(=O)c1ccccc1O | 10 µM (active) | 
